# Laboratory results published in PubChem BioAssay.
# Potency and affinity values are given separately. Inconclusive results are not listed. Entries that show only a call come without a potency. Active and inactive are the calls of the source.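 Rule for the calls, unless noted: active = a dose-response fit showing signal loss, with half-maximal concentration no higher than twice the top tested dose; inconclusive = flat fit between 30% and 70% signal loss, or poor fit; inactive = the rest.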
# How the values were obtained:
# [1] = inducers of Cryptococcus neoformans cell lysis, dose response, AK release luminescence, cherry-picks (AID 687000;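 active = fitted dose curve reaches 40% lysis signal rise at or below the highest valid concentration tested for that sample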;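 note: luminescent detection of adenylate kinase leaking from lysed yeast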)
# [2] = HepG2 cell cytotoxicity, dose response, cytotoxicity control, cherry-picks, set 2 (AID 687002)
# [3] = HeLa cell cytotoxicity, dose response, cytotoxicity control, ATP luminescence, cherry-pick samples (AID 687004;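 active = a fitted half-maximal concentration no higher than twice the top valid tested dose, with signal falling as cells die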)
# [4] = HepG2 cell cytotoxicity, dose response, cytotoxicity control, plate reader, cherry-pick, antagonist series (AID 743416; call rule not given here)
# [5] = inhibitors of PAX8-driven TPO luciferase reporter, dose response, RMG-I cells, cherry-pick (AID 687027;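 active = every replicate test run called active, with the signal dropping as expected and potency within twice the top valid dose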)
# [6] = cytotoxicity in PAX8-dependent RMG-1 cells, dose response, cell-based, cherry-pick (AID 687029;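 active = signal drop whose fitted half-maximal concentration is at most twice the top valid dose, in every test run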;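 note: cells exposed to compound for 96 hours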)
# [7] = cytotoxicity in IOSE-T80 ovarian epithelial cells, dose response, selectivity assay for PAX8 inhibitor project, cell-based, cherry-pick (AID 687032;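 active = fitted half-maximal concentration for viability loss no higher than twice the top valid dose, in every repeat run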;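 note: cells exposed to compound for 96 h before reading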)
# [8] = inhibitors of CMV-promoter luciferase reporter, dose response, counter-screen for Pax8 inhibitor project, cell-based, HEK293, luminescence, dry powder (AID 743020;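 active = signal-lowering compounds whose fitted half-maximal concentration is at or below twice the top tested dose in every run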;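 note: HEK293 cells stably expressing the CMV luciferase reporter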)
# [9] = non-specific cell cytotoxicity, dose response, cytotoxicity control for PAX8 inhibitor project, plate reader, dry powder samples (AID 743021; call rule not given here)
compound,measurement,setting,value
Cc1ccccc1-n1ncc2c(SCC(=O)NCc3cccs3)ncnc21,outcome,[1],inactive
same,outcome,[2],inactive
same,outcome,[3],inactive
CNC[C@H]1Oc2ncc(C#CCC(C)C)cc2C(=O)N([C@H](C)CO)C[C@H]1C,outcome,[1],inactive
same,outcome,[2],inactive
same,outcome,[3],inactive
CO[C@H]1CN(C)C(=O)c2ccc(NC(=O)NC(C)C)cc2OC[C@@H](C)NC[C@H]1C,outcome,[1],inactive
same,outcome,[2],inactive
same,outcome,[3],inactive
C[C@H](NC(=O)C[C@H]1CC[C@@H](NC(=O)Cc2ccccn2)[C@@H](CO)O1)c1ccccc1,outcome,[1],inactive
same,outcome,[2],inactive
same,outcome,[3],inactive
Cc1cccc(OCC(=O)NCc2ccc(F)cc2)c1,outcome,[1],inactive
same,outcome,[2],inactive
same,outcome,[3],inactive
O=C(CN(c1ccccc1)S(=O)(=O)c1ccc(F)cc1)N1CCCCCC1,outcome,[1],inactive
same,outcome,[2],inactive
same,outcome,[3],inactive
Cc1ccc(NC(=O)C2(N3CCC3=O)CCCCC2)cc1,outcome,[1],inactive
same,outcome,[2],inactive
same,outcome,[3],inactive
Cc1ccc(NC(=O)C2CCC(=O)N2)cc1C (centres undefined),outcome,[1],inactive
same,outcome,[2],inactive
same,outcome,[3],inactive
C[C@@H]1CN([C@@H](C)CO)C(=O)c2cc(NC(=O)C3CC3)ccc2O[C@H]1CN(C)Cc1ccc2c(c1)OCO2,outcome,[1],inactive
same,outcome,[2],inactive
same,outcome,[3],inactive
CC(NC(=O)COc1ccccc1C(C)(C)C)c1ccccc1 (centres undefined),outcome,[1],inactive
same,outcome,[2],inactive
same,outcome,[3],inactive
COc1cccc(S(=O)(=O)Nc2ccc3c(c2)[C@H]2C[C@@H](CC(=O)NC4CCCCC4)O[C@@H](CO)[C@H]2O3)c1,outcome,[1],inactive
same,outcome,[2],inactive
same,outcome,[3],inactive
O=C(c1cccc(F)c1)N1C[C@H]2[C@@H](c3ccccc31)[C@@H](CO)N2Cc1cocn1,outcome,[1],inactive
same,outcome,[2],inactive
same,outcome,[3],inactive
C[C@H](CO)N1C[C@H](C)[C@H](CN(C)C(=O)NC2CCCCC2)OCCCC[C@H](C)Oc2ccc(NS(=O)(=O)c3cn(C)cn3)cc2C1=O,outcome,[1],inactive
same,outcome,[2],inactive
same,outcome,[3],inactive
C[C@H]1CN([C@@H](C)CO)C(=O)c2cc(C#CCN(C)C)cnc2O[C@@H]1CN(C)C(=O)Nc1cccc(F)c1,outcome,[1],inactive
same,outcome,[2],inactive
same,outcome,[3],inactive
O=C(CSc1ncnc2c1cnn2-c1ccc(F)cc1)NCc1ccc2c(c1)OCO2,outcome,[1],inactive
same,outcome,[2],inactive
same,outcome,[3],inactive
COc1ccc(NC(=O)CN2CCN(S(=O)(=O)c3ccc(C(C)C)cc3)CC2)cc1OC,outcome,[1],inactive
same,outcome,[2],inactive
same,outcome,[3],inactive
CN1C[C@@H]2C(c3ccc(C(F)(F)F)cc3)C3(c4ccccc4)CC2(C3)[C@H]1c1ccccc1 (some centres undefined),outcome,[1],inactive
same,outcome,[2],inactive
same,outcome,[3],inactive
C[C@H](CO)N1C[C@H](C)[C@@H](CN(C)Cc2ccc(Oc3ccccc3)cc2)Oc2ccc(NC(=O)Nc3ccc4c(c3)OCO4)cc2C1=O,outcome,[1],inactive
same,outcome,[2],inactive
same,outcome,[3],inactive
Cc1ccc(S(=O)(=O)N[C@H]2CC[C@H](CC(=O)NCc3ccccc3F)O[C@H]2CO)cc1,outcome,[1],inactive
same,outcome,[2],inactive
same,outcome,[3],inactive
O=C(CSc1ncnc2c1cnn2-c1ccccc1)NCC1CCCO1 (centres undefined),outcome,[1],inactive
same,outcome,[2],inactive
same,outcome,[3],inactive
COc1ccc(NC(=O)CSc2ncnc3c2cnn3CCc2ccccc2)cc1,outcome,[1],inactive
same,outcome,[2],inactive
same,outcome,[3],inactive
Cc1cccc(NC(=O)CN(C)C(=O)C2CCCC2)c1C,outcome,[1],inactive
same,outcome,[2],inactive
same,outcome,[3],inactive
C[C@@H]1CN([C@H](C)CO)C(=O)CCCn2nncc2CO[C@H]1CN(C)Cc1cccc(C(F)(F)F)c1,outcome,[1],inactive
same,outcome,[2],inactive
same,outcome,[3],inactive
C[C@H]1CN([C@@H](C)CO)S(=O)(=O)c2ccc(Br)cc2O[C@H]1CN(C)S(=O)(=O)c1ccccc1F,outcome,[1],inactive
same,outcome,[2],inactive
same,outcome,[3],inactive
O=C(c1ccco1)N1N=C(c2cccs2)CC1c1cc([N+](=O)[O-])ccc1O (centres undefined),outcome,[1],inactive
same,outcome,[2],inactive
same,outcome,[3],inactive
N#C[C@H]1[C@@H](c2ccccc2)[C@@H](CO)N1C(=O)Cc1ccccc1,outcome,[1],inactive
same,outcome,[2],inactive
same,outcome,[3],inactive
Cc1ccccc1OCC(=O)NCc1ccccc1,outcome,[1],inactive
same,outcome,[2],inactive
same,outcome,[3],inactive
O=C(C[C@@H]1CC[C@@H](NC(=O)c2cccnc2)[C@@H](CO)O1)NCCN1CCCCC1,outcome,[1],inactive
same,outcome,[2],inactive
same,outcome,[3],inactive
CNC[C@@H]1Oc2ccc(NS(=O)(=O)c3ccc(Cl)cc3)cc2C(=O)N([C@H](C)CO)C[C@H]1C,outcome,[1],inactive
same,outcome,[2],inactive
same,outcome,[3],inactive
CNC[C@@H]1Oc2c(NS(=O)(=O)c3ccc(Cl)cc3)cccc2C(=O)N([C@H](C)CO)C[C@H]1C,outcome,[1],inactive
same,outcome,[2],inactive
same,outcome,[3],inactive
CO[C@@H]1CN(C)C(=O)c2cc(NC(=O)C3CCOCC3)ccc2OC[C@H](C)NC[C@@H]1C,outcome,[1],inactive
same,outcome,[2],inactive
same,outcome,[3],inactive
Cc1cc(C)c(NC(=O)CN2CCCCCC2)c(C)c1,outcome,[1],inactive
same,outcome,[2],inactive
same,outcome,[3],inactive
Cc1cc(C)c(NC(=O)CNC(=O)CNC(=O)C2CCCCC2)c(C)c1,outcome,[1],inactive
same,outcome,[2],inactive
same,outcome,[3],inactive
Cc1ccc(C(=O)Nc2ccc3ncccc3c2)cc1,outcome,[4],inactive
CC(C)CC1(C)N=C(c2ccccc2)C(=S)N1 (centres undefined),outcome,[2],inactive
same,outcome,[3],inactive
NC(=S)N/N=C/c1ccc(-c2cc(Cl)ccc2Cl)o1,outcome,[2],inactive
S=C(Nc1cccc(Cl)c1)Nc1ccccc1Oc1ccccc1,outcome,[2],inactive
same,outcome,[3],inactive
COC(=O)C1=C(C)N(CC(C)C)C(=S)NC1c1ccc(-c2ccccc2)cc1 (centres undefined),outcome,[2],inactive
COC(=O)C1=C(C)N(Cc2ccc(Cl)cc2)C(=S)NC1c1cccc(Cl)c1 (centres undefined),outcome,[2],inactive
COC(=O)C1=C(C)N(C)C(=S)NC1c1ccccc1 (centres undefined),outcome,[2],inactive
same,outcome,[3],inactive
O=C(C[C@H]1CC[C@@H]2[C@H](COC[C@@H](O)CN2C(=O)c2cnccn2)O1)NCc1ccc(Oc2ccccc2)cc1,outcome,[2],inactive
same,outcome,[3],inactive
COc1cccc(NC(=S)N2CCC(Cc3ccccc3)CC2)c1,outcome,[2],inactive
same,outcome,[3],inactive
COc1ccc(CNC(=S)NCc2ccc(OC(C)C)cc2)cc1,outcome,[2],inactive
same,outcome,[3],inactive
CC=Cc1ccc2n(c1=O)C[C@@H]1[C@@H](CO)[C@H](C(=O)N3CCc4ccccc4C3)N(C(=O)C3CC3)[C@H]21 (mixture of isomers),outcome,[2],inactive
same,outcome,[3],inactive
C[C@H](CO)N1C[C@H](C)[C@@H](CN(C)Cc2ccc(Oc3ccccc3)cc2)Oc2ccc(NS(=O)(=O)c3cn(C)cn3)cc2CC1=O,outcome,[2],inactive
same,outcome,[3],inactive
COC(=O)C1=C(C)N(Cc2ccc(Br)cc2)C(=S)NC1c1ccccc1 (centres undefined),outcome,[2],inactive
same,outcome,[3],inactive
Cc1c(Cl)cccc1NC(=S)NCCc1ccc(Cl)cc1,outcome,[2],inactive
same,outcome,[3],inactive
S=C(Nc1ccccc1Oc1ccccc1)Nc1cccc(Cl)c1Cl,outcome,[2],inactive
same,outcome,[3],inactive
O=C(NC(=S)Nc1cc(Cl)ccc1N1CCOCC1)c1ccccc1[N+](=O)[O-],outcome,[2],inactive
same,outcome,[3],inactive
COC(=O)C1=C(C)N(Cc2ccc(Cl)cc2)C(=S)NC1c1ccc(OC)cc1 (centres undefined),outcome,[2],inactive
same,outcome,[3],inactive
CC(C)c1ccccc1NC(=S)NN(Cc1ccccc1)c1ccccc1,outcome,[2],inactive
Cc1ccc2nc(C)c3c(c2c1)OC(C(C)(Cl)Br)C3 (centres undefined),outcome,[2],inactive
CCCCN1C(=S)NC[C@@H]1Cc1ccccc1,outcome,[2],inactive
same,outcome,[3],inactive
C[C@H]1CCCCO[C@@H](CN(C)Cc2ccncc2)[C@@H](C)CN([C@@H](C)CO)C(=O)c2cc(NC(=O)Nc3ccccc3)ccc2O1,outcome,[2],inactive
same,outcome,[3],inactive
C[C@H](CO)N1C[C@H](C)[C@H](CN(C)C(=O)Nc2ccc3c(c2)OCO3)Oc2ncc(C#CC(C)(C)O)cc2C1=O,outcome,[2],inactive
same,outcome,[3],inactive
COC(=O)C1=C(C)N(Cc2ccc(F)cc2)C(=S)NC1c1ccc(Cl)cc1 (centres undefined),outcome,[2],inactive
COC(=O)C1=C(C)N(Cc2ccccc2)C(=S)N[C@H]1c1cccc(C(F)(F)F)c1,outcome,[2],inactive
O=C(NC(=S)Nc1ccccc1N1CCOCC1)c1ccc(Br)cc1,outcome,[2],inactive
same,outcome,[3],inactive
O=C(NC(=S)Nc1ccccc1N1CCOCC1)c1cccc([N+](=O)[O-])c1,outcome,[2],inactive
same,outcome,[3],inactive
O=C(N[C@@H]1CC[C@@H](CCn2cc(-c3ccccc3)nn2)O[C@H]1CO)c1cnccn1,outcome,[2],inactive
same,outcome,[3],inactive
COc1ccccc1C#Cc1ccc2c(c1)O[C@H](CN(C)C(C)=O)[C@H](C)CN([C@@H](C)CO)S2(=O)=O,outcome,[2],inactive
same,outcome,[3],inactive
COC(=O)C1=C(C)N(Cc2ccc(Cl)cc2)C(=S)NC1c1ccccc1 (centres undefined),outcome,[2],inactive
same,outcome,[3],inactive
COc1ccc(C(=O)NC(=S)Nc2ccccc2N2CCOCC2)cc1[N+](=O)[O-],outcome,[2],inactive
Cc1ccc(OCCn2c(=S)[nH]c3ccccc32)c(C(C)C)c1,outcome,[2],inactive
CCc1ccc(C(=O)NC(=S)NCc2cccnc2)cc1,outcome,[2],inactive
same,outcome,[3],inactive
O=C(C1CCOCC1)N1CC[C@@H]2[C@@H](CO)Nc3ccc(Br)cc3[C@@H]21,outcome,[2],inactive
same,outcome,[3],inactive
Cc1c(C(=O)NC(=S)Nc2ccccc2N2CCCC2)cccc1[N+](=O)[O-],outcome,[2],inactive
same,outcome,[3],inactive
CCC(=O)N(C)C[C@@H]1Oc2cc(C#CC(C)(C)O)ccc2S(=O)(=O)N([C@@H](C)CO)C[C@H]1C,outcome,[2],inactive
same,outcome,[3],inactive
Fc1ccccc1NC(=S)NN(Cc1ccccc1)c1ccccc1,outcome,[2],inactive
same,outcome,[3],inactive
O=C(CSc1ncnc2c1cnn2-c1cccc(Cl)c1)NCC1CCCO1 (centres undefined),outcome,[2],inactive
same,outcome,[3],inactive
C[C@@H]1CN([C@H](C)CO)C(=O)c2cc(C3=CCCCC3)cnc2O[C@H]1CN(C)C(=O)Cc1cccnc1,outcome,[2],inactive
same,outcome,[3],inactive
COc1ccccc1/C=N/NC(=S)NCc1ccco1,outcome,[2],inactive
same,outcome,[3],inactive
Cc1cc(C)c(NC(=O)C2CCCN2CCC(C)C)c(C)c1 (centres undefined),outcome,[2],inactive
COC(=O)C1=C(C)N(Cc2ccccc2)C(=S)N[C@H]1c1cccc(F)c1,outcome,[2],inactive
O=C1/C(=C\c2ccco2)SC(=S)N1c1ccc(O)cc1,outcome,[5],inactive
same,outcome,[6],inactive
same,outcome,[7],inactive
same,outcome,[8],inactive
same,outcome,[9],inactive
Cc1ccc(NC(=O)NC(=O)COc2ccc(Cl)cc2Cl)c(C)c1,outcome,[5],inactive
same,outcome,[6],inactive
same,outcome,[7],inactive
same,outcome,[8],inactive
same,outcome,[9],inactive
